“And” between values parts separate entries of the source, which are not always exact repeats. Identical values can stand only once.
Key:
Assay in all cases: growth inhibition (% activity, log2 RLU normalised to DMSO / staurosporine); higher = more growth inhibition
Settings in all cases: 33 µM
[1] = test system: DIPGX29 (H3.3 K27M diffuse intrinsic pontine glioma line)
Method in brief: (§1)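 For each approved drug, the growth-inhibition value is the replicate median of per-plate normalised CellTiter-Glo data. Luminescence was log2-transformed and expressed as % activity between solvent and positive control wells. Drugs were applied in triplicate at a single final concentration of about 33 μM for 7 days at 37 °C, 5% CO2 to pHGG cell lines and H9-derived neural stem cells.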

[2] = test system: DIPGX37 (H3.3 K27M diffuse intrinsic pontine glioma line)
Method in brief: as §1

[3] = test system: DIPGX7 (H3.3 K27M diffuse intrinsic pontine glioma line)
Method in brief: as §1

[4] = test system: DIPGX9 (diffuse intrinsic pontine glioma line)
Method in brief: as §1

[5] = test system: HGGX39 (paediatric high-grade glioma line)
Method in brief: as §1

[6] = test system: HGGX6 (H3.3 G34R paediatric high-grade glioma line)
Method in brief: as §1

[7] = test system: HNSC
Method in brief: as §1

[8] = test system: SUDIPGIV (diffuse intrinsic pontine glioma line)
Method in brief: as §1

[9] = test system: SUDIPGVI (diffuse intrinsic pontine glioma line)
Method in brief: as §1

[10] = test system: SUDIPGXIII (diffuse intrinsic pontine glioma line)
Method in brief: as §1

Row | SMILES | growth inhibition [1] | growth inhibition [2] | growth inhibition [3] | growth inhibition [4] | growth inhibition [5] | growth inhibition [6] | growth inhibition [7] | growth inhibition [8] | growth inhibition [9] | growth inhibition [10]
1 | c1ccc2c(CC3=NCCN3)cccc2c1 | 0.509% | 1.82% | 1.78% | 1.2% | 4.23% | -1.48% | 10% | 1.67% | 3.03% | 1.34%
2 | [I-].[K+] | -0.931% | -0.668% | -0.00688% | -0.676% | 0.215% | -4.01% | 20.4% | -0.567% | -0.261% | -4.16%
3 | Cc1ncc(C[n+]2csc(CCO)c2C)c(N)n1 | 0.631% | -0.256% | -1.44% | 0.746% | 1.92% | 1.62% | -1.01% | -0.371% | 0.498% | 0.53%
4 | COc1ccccc1OCCNCC(O)COc1cccc2[nH]c3ccccc3c12 (stereo not given) | 6.61% | 2.55% | 3.4% | 3.73% | 5.74% | 4.11% | 7.57% | 1.9% | 5.96% | 2.05%
5 | COCCc1ccc(OCC(O)CNC(C)C)cc1 (stereo not given) | 0.745% | 0.102% | 1.22% | 2.73% | 2.04% | 1.92% | -0.726% | 0.382% | 2.97% | -0.552%
6 | C[C@H]1[C@H](NC(=O)/C(=N\OC(C)(C)C(=O)O)c2csc(N)n2)C(=O)N1S(=O)(=O)O | 1.82% | 1.51% | 2.55% | 1.75% | 2.62% | 1.95% | 1.91% | 1.35% | 3.09% | 1.38%
7 | CNC[C@H](O)[C@@H](O)[C@H](O)[C@H](O)CO | 1.22% | 3.72% | 2.92% | 1.9% | 4.71% | 1.37% | 3.01% | 2.28% | 3.8% | -1.42%
8 | CC1CC(OC(=O)C(O)c2ccccc2)CC(C)(C)C1 (stereo not given) | -0.681% | 1.83% | 0.84% | 0.0624% | 1.43% | -3.88% | 10.7% | 2.02% | 0.402% | 1.8%
9 | Cc1ccc(Nc2nccc(N(C)c3ccc4c(C)n(C)nc4c3)n2)cc1S(N)(=O)=O | 3.74% and 7.46% | 4.99% and 1.63% | 5% and 10.4% | 3.67% and 7.92% | 6.65% and 10.2% | 5.31% and 11.1% | 4.18% and 9.11% | 4.44% and 6.85% | 5.08% and 5.8% | 3.27% and 1.33%
10 | CCCCC(=O)O[C@]1(C(=O)CO)[C@@H](C)C[C@H]2[C@@H]3CCC4=CC(=O)C=C[C@]4(C)[C@@]3(F)[C@@H](O)C[C@@]21C | 2.95% | 4.71% | 0.933% | 4% | 3.19% | 1.27% | 0.754% | 0.551% | 2.82% | 2.04%
11 | CNCC[C@H](Oc1cccc2ccccc12)c1cccs1 | 3.5% | 4.35% | 4.07% | 2.42% | 5.92% | 4.8% | 16.9% | 2.42% | 4.44% | -1.12%
12 | CN(C/C=C/c1ccccc1)Cc1cccc2ccccc12 | 1.23% | -0.956% | -0.0716% | 1.9% | 1.84% | 2.12% | -1.49% | 0.156% | 1.27% | 0.316%
13 | COc1cc2nc(N3CCN(C(=O)C4COc5ccccc5O4)CC3)nc(N)c2cc1OC (stereo not given) | 0.458% | 2.32% | 1.34% | 0.0132% | 2.47% | 1.58% | -0.951% | -3.82% | 1.52% | 2.13%
14 | CC(C)OC(=O)C(C(=O)OC(C)C)=C1SC=CS1 | 12.7% | 6.67% | 26.1% | 4.32% | 8.43% | 13.3% | 43.7% | 16.3% | -3.26% | 2.97%
15 | O=C(O)Cc1cc(I)c(Oc2ccc(O)c(I)c2)c(I)c1 | 1.55% | 4.31% | 0.436% | 0.952% | 2.17% | 1.33% | -1.43% | 3.33% | 2.21% | -14.4%
16 | O=c1[nH]c(=O)n(C2CCCO2)cc1F (stereo not given) | -0.615% | 0.56% | -0.536% | -0.0713% | 1.51% | -0.669% | -0.796% | -1.49% | -0.356% | -6.49%
17 | CN1C(C(=O)Nc2ccccn2)=C(O)c2sc(Cl)cc2S1(=O)=O | -1.88% | -0.653% | -2.4% | 0.761% | -1.26% | -0.605% | -1.13% | -7.21% | -0.634% | 2.15%
18 | CC(C)Cn1cnc2c(N)nc3ccccc3c21 | 0.9% | 3.11% | 0.885% | 0.567% | 1.26% | 2.84% | 0.687% | 0.0825% | 3.61% | 0.156%
19 | COc1ccc2c(c1OC)C(=O)O[C@@H]2[C@H]1c2c(cc3c(c2OC)OCO3)CCN1C | -0.0995% | 0.428% | -0.697% | -1.08% | 0.078% | 1.48% | -1.88% | -0.28% | -0.0763% | 1.03%
20 | Cc1ccc(C(=O)c2ccc(CC(=O)O)n2C)cc1 | -0.189% | -0.055% | 0.146% | 0.57% | 0.449% | -0.641% | 2.18% | -4% | 1.82% | -0.302%
21 | O=C(N[C@H](CO)[C@H](O)c1ccc([N+](=O)[O-])cc1)C(Cl)Cl | -0.766% | 2.12% | -0.167% | -0.0638% | 1.67% | -1.13% | 3.64% | -0.734% | 0.976% | -0.883%
